# Only a selection was taken, and hits are over-represented in it overall.
# KDM5B inh: Primary screen for KDM5B Histone Demethylases FDH-coupled qHTS; Lysine-specific demethylase 5B (Homo sapiens), Q9UGL1; KDM5B demethylase, FDH-coupled NADH fluorescence (FDH is formaldehyde dehydrogenase); Potency, µM (series often up to 57.7 µM), most hits filed as inhibitors; 2.6% of 220,000 active; active = well fitted inhibition curve with a large enough effect; also: 0% is about no effect; nearly all actives have a fitted effect of over 70% in size
#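 Measured: NADH fluorescence change, 30 min, RT. System: KDM5BΔAP 200 nM final, H3K4me3 peptide, α-KG, Fe(II), ascorbate, NAD⁺ plus FDH, pH 7.5 HEPES. Compounds: titrated, 10 min pre-incubation with enzyme.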
# An asterisk follows results filed as active; i = inactive. Potency is read from the fitted curve at half-maximal effect.
SMILES,KDM5B inh
COc1ccc(-c2ccc3n(c2=O)C[C@H]2C[C@@H]3CN(S(C)(=O)=O)C2)cc1,40µM*
O=C(NCC[C@@H]1C[C@@H]2C=C[C@H]1C2)c1cn(Cc2ccccc2Cl)nn1,i
COc1cc2c(cc1OCc1ccccc1)NC(=O)C21CCN(c2ccccn2)CC1,25µM*
O=C(c1ccccc1)N1C[C@@H]2C[C@H](C1)c1c(/C=C/c3ccc(Cl)cc3)ccc(=O)n1C2,35µM*
COCCNC(=O)[C@H]1CN2CC[C@H]1C[C@@H]2Cn1cc(C2(O)CCCC2)nn1,i
C=C[C@H]1CN2CC[C@H]1C[C@@H]2CNC(=O)Nc1cccc(SC)c1,i
O=C(Nc1ccc2n(c1=O)C[C@H]1C[C@@H]2CN(C(=O)c2ccccn2)C1)c1cccs1,i
COc1cc2c(cc1Oc1ccccc1)NC(=O)C21CCN(c2ncc(C(C)C)cn2)CC1,28µM*
CC[C@H]1CN2CC[C@H]1C[C@@H]2CNCc1ccc(C(F)(F)F)cc1,i
COc1ccc(-c2cc([C@H]3CN4CC[C@H]3C[C@@H]4CNC(=O)C(C)(C)C)nc(C)n2)cc1OC,32µM*
CN(C)CC(=O)N1C[C@@H]2C[C@H](C1)c1c(-c3cccc(C#N)c3)ccc(=O)n1C2,i
O=c1c(C2CCCCC2)ccc2n1C[C@H]1C[C@@H]2CN(S(=O)(=O)c2ccccc2)C1,32µM*
COc1cc([C@@H]2c3cc4c(cc3[C@H](O)[C@@H](CO)[C@@H]2C(=O)N2CCCC2)OCO4)cc(OC)c1OC,i
COc1cc2c(cc1Oc1ccccc1)NC(=O)C21CCN(Cc2ccccc2)CC1,i
O=c1cccc2n1C[C@H]1C[C@@H]2CN(C[C@H]2CN3CC[C@H]2C[C@@H]3CNS(=O)(=O)c2ccccc2)C1,i
O=C1Nc2ccccc2CC12CN(Cc1ccccn1)C2,i
CC(=O)N1CCC2(CC1)CC(c1cccnc1)=NO2,18µM*
COCC(=O)NC[C@H]1C[C@@H]2CCN1C[C@@H]2c1cc(-c2ccccc2Br)nc(C)n1,i
CCn1cc(CN2CCN(C(=O)Cc3c(C)noc3C)CC2)ccc1=O,11µM*
CN1CCN(C(=O)Cc2c[nH]c3ncc(-c4ccc(Cl)cc4)cc23)CC1,32µM*
c1ccc(CN2CCCC3(CC(c4ccccn4)=NO3)C2)nc1 (centres undefined),i
Cc1nc(-c2ccccc2)cc([C@H]2CN3CC[C@H]2C[C@@H]3CNC(=O)C(C)(C)C)n1,i
COc1cc2c(cc1OCc1ccccc1)NC(=O)C21CCN(Cc2ccncc2)CC1,i
COc1cc2c(cc1OC1CCCC1)NC(=O)C21CCN(C(=O)c2cccc(C#N)c2)CC1,i
CSCC(=O)N1C[C@@H]2C[C@H](C1)c1c(-c3ccc(SC)cc3)ccc(=O)n1C2,i
SMILES,KDM5B inh
COc1ccccc1CNC(=O)[C@H]1CN2CCC1C[C@@H]2Cn1cc(CO)nn1 (some centres undefined),i
CN1C(=O)[C@H]2CN(Cc3ccc(Br)s3)C[C@H]2C1=O,i
COc1cncc(N2CC3CCC(C2)N3CC(F)(F)F)c1,i
C#C[C@H]1CN2CC[C@H]1C[C@@H]2CNC(=O)c1ccc(-c2ccccc2)cc1,i
N#CC1=C(N)Oc2nc(SCc3ccccc3Cl)nc(N)c2C1c1ccc(F)cc1 (centres undefined),i
CC(=O)N1CCC2(CC1)C(=O)NN=C2c1cccnc1,i
CC(=O)Nc1ccc(S(=O)(=O)NC[C@H]2C[C@@H]3CCN2C[C@@H]3c2cc(-c3ccccc3Br)nc(C)n2)cc1,i
Cc1noc(C)c1COc1ccc(CC(=O)N2CCCN(C)CC2)cc1,i
O=C(Nc1ccccc1)N1C[C@@H]2C[C@H](C1)c1c(-c3ccccc3F)ccc(=O)n1C2,i
COCc1cn(C[C@H]2C[C@@H]3CCN2C[C@@H]3C(=O)NCc2ccccc2OC)nn1,i
N#Cc1ccccc1S(=O)(=O)N1C[C@@H]2C[C@H](C1)c1ccc(-c3ccc(Cl)cc3)c(=O)n1C2,35µM*
O=[S+]1([O-])NC2(CCN(Cc3ccccn3)C2)COc2ccncc21 (centres undefined),i
CCN1CCCCC12Cc1ccccc1CN(C(=O)Cc1ccccc1)C2 (centres undefined),i
O=C(c1ccc(F)cc1)N1C[C@@H]2C[C@H](C1)c1c(-c3ccc(Cl)cc3)ccc(=O)n1C2,i
C#C[C@H]1CN2CC[C@H]1C[C@@H]2CNC(=O)c1ccc(F)c(Cl)c1,i
COc1cc2c(cc1OCc1ccccc1)N([S+](=O)([O-])c1cccnc1)CC21CCN(C)CC1,i
CSCC(=O)N1C[C@@H]2C[C@H](C1)c1ccc(-c3ccccc3CN(C)C)c(=O)n1C2,32µM*
O=C(Cc1c[nH]c2ccccc12)N1CCN(C(c2ccccc2)c2ccccc2)CC1,i
COc1cncc(CN2CCC3(CC2)C(=O)Nc2cc(Oc4ccccc4)c(OC)cc23)c1,i
FC(F)(F)CN1C2CCC1CN(c1ccc(C(F)(F)F)cn1)C2,i
CC1CCN(C[C@H]2CN3CC[C@H]2C[C@@H]3CNC(=O)Nc2ccsc2)CC1,i
CC1(C)C(C(=O)N2CCC3(CC2)Nc2ccccc2NC3=O)C1(C)C,i
COc1ccc(Oc2c(C)oc3cc(OCC(=O)N4CCN(C)CC4)ccc3c2=O)cc1,i
